# Screening data (PubChem BioAssay)
# Sm TGR inh = inhibitors of Schistosoma mansoni thioredoxin glutathione reductase; Potency, µM (top dose mostly 114 µM), actives largely listed as inhibitors; 360,000 tested, 3% active; purified TGR, DTNB reduction, TNB absorbance 405 nm; note: nearly all actives have a fitted effect of over 60% in size
#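 First, TGR (20 nM dispensed) and NADPH were mixed with compound. Second, a 15 min room-temperature incubation followed. Third, further NADPH and then DTNB were added to start the reaction. Finally, TNB absorbance was monitored kinetically.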
# VACV Venus inh = vaccinia inhibition (Venus reporter); Vaccinia virus Venus reporter expression, fluorescence; Potency, µM (titrated, usually from 36.5 µM), hits mostly inhibitors; 330,000 tested, 0.46% active; calls by dose curve; tested in A549 cells; note: nearly all actives have a fitted effect of over 30% in size
# FMDV inh = antivirals against foot and mouth disease virus | FMDV antiviral cell-based qHTS | Potency, µM (doses to about 57.9 µM), actives largely listed as inhibitors | 410,000 tested, 1.2% active | AID 1159524; calls by dose curve; tested in HEK293T cells; note: read-out not given here; nearly all actives have a fitted effect of over 45% in size
# HCMV antiviral = blocks human cytomegalovirus replication; HFF cells, HCMV-luciferase reporter, 72 h; stronger effect = lower value; 410,000 tested, 4.5% active; AID 1259415; activity change, negative = inhibition, % at 57.5 µM; in the data active = activity change below about -60%; inconclusive = no clear call, values can overlap the other calls; inactive = above about -39%
#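 HFF cells seeded 16 h at 37C, treated with compounds, infected with luciferase-reporter HCMV at MOI 1 PFU/cell; luciferase read at 72 h post infection, normalized to buffer-only and Salinomycin controls.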
# VACV mCherry inh = inhibitors of vaccinia virus infection (mCherry reporter signal). Vaccinia virus mCherry reporter infection, fluorescence. Potency, µM (doses to about 36.5 µM), actives largely listed as inhibitors. 310,000 tested, 0.63% active. AID 720579; calls by dose curve; tested in A549 cells; note: nearly all actives have a fitted effect of over 35% in size
# HCV inh = inhibitors of hepatitis C virus infection; Huh7.5.1 HCVcc-Cre infection, luciferase reporter, 44 h; Potency, µM (titrated, usually from 41.8 µM), most hits filed as inhibitors; 340,000 tested, 3.4% active
#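 Reporter virus HCVcc-Cre (~0.5 moi) infects cells exposed to compound; seeding density 1,000 cells/well with 4 h settling beforehand. Luminescence, 15 sec read, taken 44 h post-infection following a 15 min RT substrate incubation.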
# Numbers stand for hits; n = inactive; u = inconclusive; x = no result given; ! = not active in a repeat; [ ] = dose if it differs, or a comment. A selection: hits, their analogues and other compounds. The true share with any hit is near 9.3%. Unless noted, calls come from the whole dose curve; as a rule, active = well fitted curve in the direction sought with a large enough effect; inconclusive = small, poorly fitted or top-dose-only effect, or another doubt; inactive = no such curve, though single readings can be large; an effect the other way counts as inactive or inconclusive.
SMILES,Sm TGR inh,VACV Venus inh,FMDV inh,HCMV antiviral,VACV mCherry inh,HCV inh
CC(C)C(NS(=O)(=O)c1ccc2c(c1)oc(=O)n2C)C(=O)NCCc1ccc(Cl)cc1 (stereo not given),n,n,n,n,n,x
Cc1c(C(=O)NCc2ccccn2)sc(=O)n1Cc1ccc(-c2ccccc2)cc1,x,n,n,n,n,x
COc1ccc(S(=O)(=O)N2CCC[C@H]2C(=O)N2CCC[C@H]2C(=O)N[C@@H](C)c2ccccc2)cc1C,x,n,n,-101.3,n,x
CCC1CCCCN1Cc1ccc(CNS(=O)(=O)c2ccc3c(c2)oc(=O)n3C)o1 (stereo not given),79µM,x,n,n,x,n
CC1C(=O)N(Cc2cn(CCC3OCCCO3)nn2)CCS(=O)(=O)N1Cc1ccc(-c2ccc(Cl)c(Cl)c2)cc1 (stereo not given),x,u,u,-92,n,x
CCC(=O)N1c2ccc(S(=O)(=O)CCC(=O)N3CCN(c4ccccc4F)CC3)cc2CC1C (stereo not given),22µM,n,n,n,n,n
Cc1noc2ncnc(Oc3cc(Cl)ccc3Cl)c12,n,n,n,n,n,13µM
O=C(Nc1nnc(C2CC2)o1)c1ccc(S(=O)(=O)N2CCCCC2)cc1,n,n,n,-61,u,n
CCOc1ccc(CCNC(=O)CCS(=O)(=O)c2ccc(C)cc2)cc1OCC,31.6µM,x,n,n,x,n
CCCCN(CCCC)S(=O)(=O)c1ccc(NS(=O)(=O)c2ccc(NC(C)=O)cc2)cc1,n,n,n,n,n,n
O=C(CS(=O)(=O)c1cn(Cc2cccc(F)c2)c2ccccc12)N1CCOCC1,n,x,n,n,x,n
NC(=O)c1ccc(NCCc2cccs2)cc1,x,n,n,n,n,x
CCCn1c(/C=N/Nc2nc3ccccc3[nH]2)nc2ccccc21,n,u,u,-99,10µM,u
Cc1nn(C)c(C)c1CN(C)S(=O)(=O)c1ccc2ccccc2c1,n,u,n,-82,u,u
COC(=O)C(Cc1c[nH]c2ccccc12)NC(=O)c1cc(-c2ccc(OC)c(OC)c2)oc1C (stereo not given),n,n,n,n,n,10µM
CN1C/C(=C/c2ccc(B(O)O)cc2)C(=O)/C(=C/c2ccc(B(O)O)cc2)C1,x,x,28µM,x,x,x
COC(=O)c1c(NC(=O)c2ccco2)sc2c1CCC2,n,n,n,n,x,u
COc1ccc(-c2ccc(CN3C(CC(C)C)C(=O)N(Cc4cn(CCC5OCCO5)nn4)CCS3(=O)=O)cc2)cc1OC (stereo not given),x,n,n,-62,n,x
C(=N\Nc1nc2ccccc2[nH]1)/c1cccs1,n,n,n,n,n,n
Cc1ccccc1C(=O)NC1(C(F)(F)F)C(=O)Nc2c1c(=O)[nH]c(=O)n2CCc1ccccc1 (stereo not given),n,n,n,n,n,x
O=C(Cc1ccc(Cl)cc1)Nc1ccncc1,n,n,u,u,n,10µM
CCc1c(C)nc(N)nc1N1N=C1SCC(=O)OC,n,n,n,-60.5,n,n
Cc1ccc2c(c1)nnn2C1CCN(S(=O)(=O)c2ccc(C(=O)N(C)C3CCCCC3)cc2)CC1,n,x,n,u,x,13µM
CCC(Sc1nc2ncccc2[nH]1)C(=O)NCCc1ccccc1 (stereo not given),n,n,n,-61,n,n
CC(CCN1C(Nc2ccccc2)=NC[C@@H]1Cc1ccccc1)c1ccccc1 (stereo not given in full),n,n,n,-61,u,n
SMILES,Sm TGR inh,VACV Venus inh,FMDV inh,HCMV antiviral,VACV mCherry inh,HCV inh
Cc1ccc(OCC(=O)Nc2cccc(S(=O)(=O)N3CCCCC3)c2)c([N+](=O)[O-])n1,n,n,n,n,n,u
Cc1cc(C)c(S(C)(=O)=O)c(Oc2ccc(C(C)(C)C)cc2)n1,n,n,n,n,n,n
COC(=O)Cn1c(CN2CCc3ccccc3C2)nc2c1c(=O)n(C)c(=O)n2C,n,n,u,-66,n,n
COc1cc(OC)cc(-c2nnc(NC(=O)c3ccc4c(c3)OCCO4)o2)c1,n,x,n,-61,x,n
CCOC(=O)c1c(C)[nH]c2c1cc(O)c1ccccc12,n,n,x,n,u,u
COc1cccc2sc(N3CCN(C(=O)c4ccco4)CC3)nc12,n,n,n,n,n,n
CSc1ccccc1OCc1cc(C(=O)NCc2cccc(C)n2)no1,n,x,n,n,x,u
COc1ccc(C(=O)N2CCN(c3ccc(C)cc3)CC2)cc1OC,n,n,u,n,n,n
CC(=O)c1cc(-c2ccccc2)n(CC(=O)Nc2cc(C)cc(C)c2)c1C,n,n,u,n,n,n
COc1ccc(C(=O)NC(=S)N2CCOCC2)cc1[N+](=O)[O-],n,n,n,n,n,n
C[C@@H]1C=CC(=O)O[C@@H]1c1ccc(Cl)cc1,n,3.5µM,28µM,-92,u,n
CC(C)CC1C(=O)N(Cc2cn(CCC3OCCO3)nn2)CCS(=O)(=O)N1Cc1ccc(-c2ccc(F)cc2)cc1 (stereo not given),x,n,n,n,n,x
COc1ccccc1-c1cnc(C(O)c2cccc(F)c2)[nH]1 (stereo not given),x,n,n,n,n,x
Cc1ccc(/C=C2/NC(=O)N(Cc3ccccc3)C2=O)o1,22.4µM,n,n,n,n,n
Cc1nn(-c2ccccc2)c(C)c1/C=N/Nc1nc2ccccc2[nH]1,n,n,u,u,u,u
Cn1c(=O)oc2cc(S(=O)(=O)NCc3ccco3)ccc21,u,n,n,n,n,n
c1ccc2c(c1)[nH]c1c3ccccc3sc21,n,n,n,n,n,11.2µM
OC(CCN1CCC2CCC(C2)C1)c1ccc(Br)cc1 (stereo not given),x,n,u,n,n,32µM
COc1ccc(C(=O)NC(CO)c2nnc(SCc3ccc(Cl)c(Cl)c3)n2C)cc1 (stereo not given),n,n,x,n,u,n
COc1ccc(Nc2nc(NCCO)nc(N3CCCC3)n2)cc1,x,x,n,u,x,x
Cc1cc(O)c(C(C)C)cc1NC(=O)Nc1ccc([N+](=O)[O-])cc1,x,n,n,n,u,u
Cc1cc([N+](=O)[O-])ccc1NCc1ccc2c(c1)OCCO2,n,n,n,n,n,10µM
CC(C)(C)OC(=O)[C@H](Cc1ccccc1)NC(=O)c1[nH]cnc1C(=O)N[C@@H](Cc1ccccc1)C(=O)OCc1ccccc1,n,n,n,n,n,n
C=CCN=C1N[C@@H](c2ccc(Br)cc2)C(C(=O)OC)=C(C)N1Cc1ccccc1,n,n,x,x,n,x
OCC1OC(n2cnc3c(NO)ncnc32)C(O)C1O (stereo not given),x,n,x,x,n,x
SMILES,Sm TGR inh,VACV Venus inh,FMDV inh,HCMV antiviral,VACV mCherry inh,HCV inh
CN1C(=O)Cc2cc(S(=O)(=O)CCC(=O)N3CCN(c4ccccc4F)CC3)ccc21,n,n,n,n,n,x
CCOc1ccc(-c2cc(C)[n+](CCN3CCOCC3)c(-c3ccc(OCC)cc3)c2)cc1,n,n,u,-82.5,n,n
COC(=O)c1ccc(CSc2nnc3n(Cc4ccccc4OC)c(=O)c4ccccc4n23)o1,u,n,n,n,n,n
O=C(O)C1Cc2ccccc2N2CCCC12 (stereo not given),u,n,n,-61,n,n
CC(C)CCN1C(Nc2ccccc2)=NC[C@@H]1Cc1ccccc1,n,n,n,n,n,n
CN1C2CCC1/C(=C\c1ccccc1F)C(=O)/C2=C/c1ccccc1F,20µM,u,n,-72.1,11.2µM,n
OCCOCCN1CCN(C(c2ccccc2)c2ccc(Cl)cc2)CC1 (stereo not given),n,n,n,-60.1,n,1.41µM!
CCCNc1nc(Nc2ccc(C)cc2)nc(N2CCCC2)n1,n,x,n,x,x,10µM
